Laboratory results as given in PubChem BioAssay (NCATS).
Activity calls are given as the source filed them. Calls come from the whole dose curve; as a rule, active = well fitted inhibition curve with a large enough effect; inconclusive = small, poorly fitted or top-dose-only effect; inactive = no such curve, though single readings can be large or run the other way.

Molecular target: Single-stranded DNA cytosine deaminase (Homo sapiens) (UniProt Q9GZX7)
Experiment: Validation qHTS assay for inhibitors of Activation Induced Cytidine Deaminase (AID): AID signal (AID 1347429)
Settings: Recombinant AID, FRET ssDNA deamination with UDG, fluorescence; series mostly up to 115 µM; activity change, negative = inhibition: at the top concentration
Method in brief: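 AID+UDG coupled FRET deamination; cpds up to 114 uM final; DJC20/DJC23 substrate, 4 hr RT; NaOH stop, 30 min RT; read Ex 540/Em 590.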
% is set by controls: 0 for no effect and ±100 for the full control effect; potency is the fitted concentration of half-maximal effect.

Chain of Single-stranded DNA cytosine deaminase (Homo sapiens) (Q9GZX7 whole entry, looked up): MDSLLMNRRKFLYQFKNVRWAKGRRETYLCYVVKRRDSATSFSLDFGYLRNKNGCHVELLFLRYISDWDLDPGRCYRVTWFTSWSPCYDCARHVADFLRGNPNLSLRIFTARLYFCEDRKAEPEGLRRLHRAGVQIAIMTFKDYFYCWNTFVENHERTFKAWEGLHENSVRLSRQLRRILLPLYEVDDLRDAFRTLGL

Structure (SMILES)	activity change, negative = inhibition	Potency
COc1ccc2[nH]cc(CCN)c2c1	16.9% (inactive)	–
C[N+](C)(C)CC#CCOC(=O)Nc1cccc(Cl)c1	18.7% (inactive)	–
CC(=O)c1c(O)c(C)c(O)c(Cc2c(O)c3c(c(C(=O)/C=C/c4ccccc4)c2O)OC(C)(C)C=C3)c1O	–	31.6 µM (active)
Oc1ccc2c3c1O[C@H]1c4oc5ccccc5c4C[C@@]4(O)C(C2)N(CC2CC2)CCC314 (stereo partly drawn)	3.22% (inactive)	–
c1ccc2cc(CC3=NCCN3)ccc2c1	0.325% (inactive)	–
CCCN(CCC)[C@H]1CCc2c(F)ccc(O)c2C1	106% (inactive)	–
N[C@@H](Cn1oc(=O)[nH]c1=O)C(=O)O	-1.55% (inactive)	–
C[C@H](N)CN1CCc2ccc(Br)cc21	38.8% (inactive)	–
C[N+](C)(C)CCOC(=O)CBr	13% (inactive)	–
CCCN1CCc2cc(O)cc3c2[C@H]1Cc1ccc(O)c(O)c1-3	39.1% (inactive)	–
CCCN(CCC)C1CCc2cccc(O)c2C1 (stereo not drawn)	19.7% (inactive)	–
NC(=O)COc1c(F)cc(SCCNS(=O)(=O)c2ccccc2)cc1F	-5.78% (inactive)	–
CCOC(=O)c1ncn2c1[C@@H]1CCCN1C(=O)c1cc(OC)ccc1-2	11.1% (inactive)	–
CC(C)(O)[C@@H]1C2OC(=O)[C@@H]1[C@]1(O)C[C@H]3O[C@]34C(=O)O[C@H]2[C@]14C (tested in a mixture with another compound)	23.6% (inactive)	–
CCCN1CC[C@@H]2c3cc(O)ccc3CC[C@@H]21	46.1% (inactive)	–
OCc1cnc[nH]1	15.5% (inactive)	–
NC(N)=NOCC[C@H](N)C(=O)O	-5.04% (inactive)	–
C#CCN[C@H](C)Cc1ccccc1	13.8% (inactive)	–
CCCC[N+]1(C)C2CC(OC(=O)[C@H](CO)c3ccccc3)CC1C1OC12 (stereo partly drawn)	8.94% (inactive)	–
CC(=O)NBr	3.73% (inactive)	–
c1ccc2c(N3CCNCC3)cccc2c1	-5.39% (inactive)	–
CC(N)Cc1c[nH]c2ccc(OCc3cccs3)cc12 (stereo not drawn)	24.2% (inactive)	–
COC(=O)N1CCN(C(=O)Cc2ccc(Cl)c(Cl)c2)C(CN2CCCC2)C1 (stereo not drawn)	24.9% (inactive)	–
C[N+]1(C)CCN(c2ccccc2)CC1	4.91% (inactive)	–
C[N+](C)(C)CC#CCN1CCCC1=O	-3.21% (inactive)	–
NC(CCCCCP(=O)(O)O)C(=O)O (stereo not drawn)	11.7% (inactive)	–
Clc1ccc(N2CC3CCC(C2)N3)nn1	111% (inactive)	–
NC(C(=O)O)c1cc(=O)[nH]o1 (stereo not drawn)	10.8% (inactive)	–
